# Screening data from PubChem.
# Sampled rows, rich in hits. Any-hit rate of the full collection: about 12%.
# Pf growth 96h: P. falciparum growth inhibition at 96 hours; P. falciparum luciferase reporter growth, 96 h; Potency, µM (doses to about 28.7 µM), for the others: at the top dose activity change, negative = inhibition, most hits filed as inhibitors; 320,000 compounds, 6.9% hits; further: on the % scale 0 is the no-effect control and ±100 the full control effect
#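 Luminescence readout: decreased luciferase signal marks inhibited growth of reporter-expressing P. falciparum in infected red cells (2% hematocrit, 0.05% parasitemia final), exposed to compound two generations (96 h, 37 C, 5% CO2).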
# Pf growth 48h: P. falciparum growth inhibition at 48 hours (one generation) | P. falciparum luciferase growth in erythrocytes, 48 h | Potency, µM (doses to about 28.7 µM), for inactives: at the highest dose activity change, negative = inhibition, most hits filed as inhibitors | 310,000 compounds, 5.9% hits | AID 504832; further: on the % scale 0 is the no-effect control and ±100 the full control effect
#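 Here the parasites carry a stable luciferase gene and grow inside erythrocytes in Albumax-based RPMI medium with compound for one erythrocytic cycle. Activity is scored as loss of luminescent signal.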
# Sm TGR block: blocks Schistosoma mansoni thioredoxin glutathione reductase. Q962Y6. purified TGR, DTNB reduction, TNB absorbance 405 nm. Potency, µM (titrated, usually from 114 µM), for inactives: top-dose activity change, negative = inhibition, usual class: inhibitors. 360,000 compounds, 3% hits. AID 485364; further: on the % scale 0 is the no-effect control and ±100 the full control effect; nearly all actives have a fitted effect of over 60% in size
#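 First, TGR (20 nM dispensed) and NADPH were mixed with compound. Second, a 15 min room-temperature incubation followed. Third, further NADPH and then DTNB were added to start the reaction. Finally, TNB absorbance was monitored kinetically.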
# SARS PLpro yeast: SARS-CoV PLP inhibition in yeast | S. cerevisiae expressing SARS-CoV PLpro, growth rescue | Potency, µM (highest dose often 32.9 µM), without a hit: at the top dose activity, positive = growth rescue, usual class: activators | 330,000 compounds, 0.19% hits | AID 485353; calls by dose curve; further: 0% is about no effect; nearly all actives have a fitted effect of over 55% in size
# Starred values were filed as active, the others as inactive; ? = inconclusive; . = no result given. Unless noted, the call rests on the fitted dose curve; in most records, active means well fitted curve in the direction sought with a large enough effect; inconclusive means small, poorly fitted or top-dose-only effect, or another doubt; inactive means no such curve, though single readings can be large; an effect the other way counts as inactive or inconclusive. Potency means the concentration at half of the fitted maximal effect.
SMILES,Pf growth 96h,Pf growth 48h,Sm TGR block,SARS PLpro yeast
CC(=O)Oc1cccc(/C=C2\C=C(c3ccc(C)cc3)OC2=O)c1,1%,-1%,.,-2%
CCCC(=O)NC(Nc1ccccc1F)C(Cl)(Cl)Cl (centres undefined),?,?,1%,-6%
OCCN1CCN(CCCN2c3ccccc3Sc3ccc(C(F)(F)F)cc32)CC1,1.9µM*,5.2µM*,2%,0%
Cc1cccc(-c2nc(SCCCOc3ccccc3Cl)n3[nH]c(=O)cc3n2)c1,.,.,5%,.
CCOc1ccc(CCNC(=O)Cn2c(=O)oc3ccccc32)cc1OCC,.,8.3µM*,7%,6%
COc1ccc(CNn2c(-c3cccc(C)c3)nc3ccccc3c2=O)cc1OC,12µM*,.,8%,3%
O=C(Cc1c(Cl)cccc1Cl)N/N=C/c1cccnc1,-30%,-20%,-4%,2%
CC(C)(C)n1cc(C(=O)c2ccccc2)cc1-c1ccccc1,?,12µM*,0%,2%
Nc1nc(CSC(=S)N2CCN(c3ccccc3)CC2)nc(Nc2ccc(F)cc2)n1,12µM*,?,-3%,-21%
COc1cc(/C=N/c2oc(C)c(C)c2C#N)cc(Br)c1O,-28%,11%,11µM*,-1%
O=C(NC(=O)c1cccc(F)c1)OC[C@@H]1CCCN2CCCC[C@H]12,?,7%,-2%,26%
O=C(O)CCc1ccc(-c2ccccc2)n1CC(=O)Nc1ccccc1C(F)(F)F,.,.,40µM*,.
Cc1ccc(S(=O)(=O)NCCCN2CCCC2)cc1,9%,1%,-17%,1%
OCC[C@@H]1C[C@H](O)[C@@H](O)[C@]2(Cc3ccccc3CCO2)O1,82%,?,-9%,4%
O=S(=O)(c1ccc(NCc2ccccc2)cc1)N1CCOCC1,2%,27%,2%,-3%
Cc1cc(-n2ccnc(NCCc3ccc(S(N)(=O)=O)cc3)c2=O)ccc1Br,.,.,-3%,.
Cc1nc(CN2CCOCC2)cc(=O)[nH]1,51%,13%,3%,0%
Cc1cccc(N2CCN(C(=O)Cn3cnc4sc(C)c(S(=O)(=O)N5CCN(c6ncccn6)CC5)c4c3=O)CC2C)c1 (centres undefined),.,.,-4%,.
O=C(O)CCc1ccc(-c2ccc(Cl)cc2)n1CC(=O)O,17%,60%,45µM*,-6%
COc1ccc(NC(=O)CSc2nc3ccccc3nc2N2CCCC2)cc1,?,-14%,-9%,-3%
O=C(c1cc2ccccc2cc1O)N1CCCC1,-6%,1%,-20%,-2%
CCOc1ccccc1NC(=O)CCn1c(=O)oc2ccccc21,6.6µM*,13%,4%,2%
COc1cccc(NC(=O)Nc2ccc(CC(=O)O)cc2)c1,2.3µM*,21%,38%,-4%
CN1CCN(CCC(=O)N2c3ccccc3Sc3ccc(C(F)(F)F)cc32)CC1,11µM*,?,-5%,-9%
CCCCNC(=S)N1CCN(c2ccc(C(C)=O)cc2)CC1,?,?,-3%,-2%
SMILES,Pf growth 96h,Pf growth 48h,Sm TGR block,SARS PLpro yeast
CCC(CC)C(=O)Nc1cc([N+](=O)[O-])ccc1Cl,7.4µM*,-1%,-4%,5%
COc1ccc(C2c3cc(OC)c(OC)cc3CCN2C(=O)c2ccccc2Br)cc1OC (centres undefined),?,12µM*,2%,-1%
CCCN1C(=O)C(Cc2nc3ccccc3c(=O)n2-c2ccc(OC)cc2)c2cc(C)ccc21 (centres undefined),.,.,-1%,.
Cc1ccc2nc(-c3ccccc3)cc(C(=O)N3CC(C)OC(C)C3)c2c1 (centres undefined),?,10µM*,-16%,-3%
O=C(c1ccccc1)N1CCN(c2ccc([N+](=O)[O-])c(NCc3cccnc3)c2)CC1,?,9.3µM*,2%,0%
Cc1ccc(NC(=O)Cn2nnc(C(=O)NCCc3ccccc3)c2N)cc1,.,.,-9%,.
O=C(NCc1cccs1)c1cccc(N2CCCC2=O)c1,100%,25%,11%,2%
COc1ccc(CCc2cc(OC)cc(=O)o2)cc1,1.9µM*,9%,5%,0%
FC(F)(F)c1ccc2c(c1)N(CCCN1CCN(CCCl)CC1)c1ccccc1S2,.,9.3µM*,-30%,-1%
O=S(=O)(NCc1ccccc1)c1cccc(S(=O)(=O)N2CCOCC2)c1,0.059µM*,.,7%,-2%
COc1ccccc1CNC(=O)COC(=O)c1cc(=O)[nH]c2ccccc12,-15%,-16%,-5%,-6%
CC1CCCN(C(=O)CCCC(=O)N2CCCC(C)C2)C1 (centres undefined),-16%,1%,0%,-3%
CCCCCCNC(=O)n1cc(F)c(=O)[nH]c1=O,2.1µM*,4.3µM*,.,.
Cc1cccc(-c2nc(CS(=O)CC(=O)NCCc3ccccc3)c(C)o2)c1 (centres undefined),5.2µM*,12%,-25%,0%
COc1cc(OC)c(N(C)C(=O)CSc2c3c(nc4ccc(Cl)cc24)CCCC3)cc1Cl,.,.,-4%,.
COc1ccc(/C=N/c2oc(C)c(C)c2C#N)c(OC)c1,12µM*,-9%,50µM*,0%
Cc1cc(-n2c(C)cc(C(=O)CSc3nnnn3-c3ccc(Cl)cc3)c2C)no1,12µM*,12µM*,-12%,-18%
S=C(NCCc1cccc(Cl)c1)NCc1ccccc1,?,4%,-2%,-3%
COc1cc2c(-c3ccc4cc[nH]c4c3)c(-c3ccc(C#N)cc3)oc(=O)c2cc1OC,?,9.3µM*,0%,-1%
O=C(NC1CC(=O)N(c2ccc(F)cc2)C1)C1CC1 (centres undefined),.,.,7%,.
O=C(NC1CCCCC1)c1c[nH]c2ccc(S(=O)(=O)Nc3ccccc3F)cc2c1=O,.,.,22%,.
COc1ccc(S(=O)(=O)N(C)C[C@H]2Oc3ccc(NS(=O)(=O)c4ccc(F)cc4)cc3C(=O)N([C@H](C)CO)C[C@@H]2C)cc1,.,.,.,0%
ClC1=C(Cl)C(Cl)=C(Cl)C1=C/C=C/c1ccccc1,?,?,50µM*,0%
Cc1ccc(CCNS(=O)(=O)c2cc(-c3cc(C)no3)ccc2C)cc1,.,.,6%,.
CCN(CC)CCNC(=O)c1ccc(NC(=O)C2CC(=O)N(c3ccc4c(c3)OCCO4)C2)cc1 (centres undefined),4%,?,-2%,-7%
CCc1ccc(OCC(=O)NC(NC(=S)Nc2ccccc2)C(Cl)(Cl)Cl)cc1 (centres undefined),0%,13µM*,2%,-9%
CCN(CC(=O)Nc1ccc(OC)cc1)CC(=O)N1CC(=O)Nc2ccccc21,?,?,-7%,1%
Cc1ccc2c(c1)N(CC(=O)N1CCCCCC1)C(=O)C(C)O2 (centres undefined),29%,11%,-6%,-2%
COc1cc(OC)c(NC(=O)CN(C)S(=O)(=O)c2ccc(-c3ccc(=O)[nH]n3)s2)cc1Cl,8%,2.3µM*,?,?
COc1ccccc1N1CCN(C2CCCN(Cc3ccccc3OCCO)C2)CC1 (centres undefined),1.7µM*,?,9%,?
